Test results reported in PubChem BioAssay AID1626 (SRMLSC, 2009).
In all, about 220,000 compounds went through this assay and about 2,000 (0.91%) were called active. About 2% were inconclusive and are not listed. Cut-off read from the data, not from the text of the source: inconclusive = inhibition above about 80% without an active follow-up result; inactive = below that; test concentration not stated here. Not all results are given here. Potency and affinity values are given separately.

Assay: M. tuberculosis H37Rv growth inhibitors, H37Rv strain (AID 1626);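 note: bacteria incubated seven days before Alamar blue readout; 0% = bacteria only wells and 100% = bacteria with antibiotic wells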
Conditions: stronger effect = higher value, concentration not given here

| Structure (SMILES) | inhibition |
| --- | --- |
| O=C(CNS(=O)(=O)c1ccccc1)Nc1ccc2c(c1)OCO2 | 0.17% (inactive) |
| O=C(Nc1ccccc1C(=O)N1CCNCC1)c1ccco1 | -1.36% (inactive) |
| CC1CCc2nn(CC(=O)Nc3c(F)cc(F)cc3Br)cc2C1 (centres undefined) | 0.73% (inactive) |
| Cc1cc(C(=O)N2CCCC(C(=O)c3cccc(C(F)(F)F)c3)C2)nc(C)n1 (centres undefined) | -11% (inactive) |
| COc1ccc(Cl)cc1-c1csc(N)n1 | -2.91% (inactive) |
| O=C(CSc1nc2ccc([N+](=O)[O-])cc2[nH]1)c1ccc2ccccc2c1 | 13.4% (inactive) |
| Cc1ccc(NS(=O)(=O)c2cc(C(=O)NCc3ccccn3)ccc2Cl)cc1C | 4.55% (inactive) |
| CC(=O)Nc1cccc(NC(=O)c2cc(C)on2)c1 | -10.6% (inactive) |
| CC(=O)c1ccc(NC(=O)Cn2nc(C)c([N+](=O)[O-])c2C)cc1 | 2.02% (inactive) |
| CN(C)CCN1CC(C(=O)O)CC1=O (centres undefined) | -2.28% (inactive) |
| CN1CCN(S(=O)(=O)c2ccc(-c3noc(C4CCN(S(C)(=O)=O)CC4)n3)cc2)CC1 | -1.89% (inactive) |
| O=C(O)c1ccc(N/N=C/c2ccc(OC(=O)c3ccccc3Cl)cc2)cc1 | 4.34% (inactive) |
| O=C(Oc1ccc(/C=N/O)cc1)c1ccccc1 | 30.8% (inactive) |
| Cn1c(O)c(N=Nc2nc(-c3ccccc3)cs2)c2ccccc21 | 68% (inactive) |
| CCc1ccc2[nH]c(O)c(N=NC3=NC(=O)CS3)c2c1 | 1.19% (inactive) |
| COc1ccc(CCNC2CCCCC2)cc1OC | 5.74% (inactive) |
| O=C(Nc1ccccn1)c1ccc(Br)c(S(=O)(=O)N2CCCCC2)c1 | 4.83% (inactive) |
| CCCN(N=Nc1cccc([N+](=O)[O-])c1)c1cccc([N+](=O)[O-])c1 | 1.3% (inactive) |
| O=c1cc(-c2ccc(O)cc2)oc2cc(O)cc(O)c12 | -7.5% (inactive) |
| O=c1cc(-c2ccccc2)oc2cc(O)cc(O)c12 | 17.6% (inactive) |
| Cc1cc(OCC(=O)NC(C)C)ccc1Cl | 8.21% (inactive) |
| Cc1noc(-c2ccc(C(F)(F)F)cc2)c1NC(=O)Nc1ccc(Cl)cc1 | 13.4% (inactive) |

| Structure (SMILES) | inhibition |
| --- | --- |
| O=C(O)c1cccc(Cn2c(Cl)c(/C=N/NC(=O)c3ccc(O)cc3)sc2=O)c1 | -11.5% (inactive) |
| O=c1[nH]c(SCc2ccc([N+](=O)[O-])cc2)nc2[nH]ncc12 | -6.17% (inactive) |
| CC[C@H]1CC2CN3CCc4c([nH]c5ccccc45)C(C(=O)OC)(C2)C13 (some centres undefined) | 0.73% (inactive) |
| CC[C@H]1CC2CN3CCc4c([nH]c5cc(OC)ccc45)[C@](C(=O)OC)(C2)[C@H]13 | -5.98% (inactive) |
| COC(=O)C1=C(c2cc3ccccc3o2)C[C@@H]2CC[C@H]1N2C(=O)NC(C)C | 19.5% (inactive) |
| Cn1c(NCc2ccco2)nc2c1c(=O)n(Cc1ccc(Cl)c(Cl)c1)c(=O)n2C | 6.79% (inactive) |
| COc1ccc(CNc2nc3c(c(=O)n(Cc4ccc(Br)cc4)c(=O)n3C)n2C)cc1 | 34.1% (inactive) |
| Cn1c(NCc2ccccc2)nc2c1c(=O)n(Cc1ccccc1)c(=O)n2C | -5.24% (inactive) |
| Cn1c(NCc2ccco2)nc2c1c(=O)n(Cc1ccc(Cl)cc1)c(=O)n2C | 7.2% (inactive) |
| CC(C)c1nnc(N2C(=O)c3oc4ccccc4c(=O)c3C2c2ccco2)s1 (centres undefined) | -6.42% (inactive) |
| CC(=O)c1ccc(NC(=O)CSc2nnc(Cn3cnc4ccccc43)o2)cc1 | -0.74% (inactive) |
| CCc1cc2cc3c(cc2nc1SCC(=O)Nc1nnc(C)s1)OCCO3 | -4.07% (inactive) |
| COc1ccc(C(CCNCc2ccccc2)c2ccc(F)cc2)cc1 (centres undefined) | -2.55% (inactive) |
| COc1ccc(CNCCC(c2ccc(F)cc2)c2ccc(OC)cc2)cc1 (centres undefined) | 41.6% (inactive) |
| COc1ccc(C(CCNCc2ccc(OC)c(OC)c2)c2ccc(F)cc2)cc1 (centres undefined) | 2.06% (inactive) |
| COc1ccc(CNCCC(c2ccc(OC(C)C)cc2)C(C)C)cc1OC (centres undefined) | 45.4% (inactive) |
| COc1ccccc1Nc1nc(N)nc(CSC(=S)N2CCCCC2)n1 | 5.54% (inactive) |
| CCCc1nnc(SCC(=O)N2CCCCC2C)n1CC (centres undefined) | -2.59% (inactive) |
| CCOc1ccc(-c2ccc(SCC(=O)NCC3CCCO3)nn2)cc1 (centres undefined) | 3.18% (inactive) |
| Cc1cc(=O)[nH]c(SCC(=O)Nc2ccccc2C)n1 | -0.5% (inactive) |
| COc1ccccc1NS(=O)(=O)c1cccc(C(=O)N/N=C(\C)c2ccc(-n3ccnc3)cc2)c1 | -7.54% (inactive) |
| C/C(O)=C(/C#N)c1nc2ccccc2[nH]1 | 10.1% (inactive) |

| Structure (SMILES) | inhibition |
| --- | --- |
| c1ccc2c(NCC3CCCO3)nc(N3CCOCC3)nc2c1 (centres undefined) | -4.2% (inactive) |
| c1ccc2c(N3CCOCC3)nc(N3CCOCC3)nc2c1 | -0.04% (inactive) |
| CCCCNS(=O)(=O)c1ccc2nc(-c3cccnc3)cc(C(=O)NCCCN(CC)CC)c2c1 | -1.2% (inactive) |
| O=C(Nc1ccc2c(c1)OCCO2)c1cccc(S(=O)(=O)N2CCOCC2)c1 | 2.68% (inactive) |
| Cc1ccc(CNC(=O)C2CCCN(Cc3cnn(-c4ccccc4)c3-n3cccc3)C2)cc1 (centres undefined) | 3.25% (inactive) |
| COc1cccc(CNc2ncnc3cc(Cl)ccc23)c1 | 2.79% (inactive) |
| COc1ccc(CNc2ncnc3cc(Cl)ccc23)cc1OC | 3.34% (inactive) |
| COc1ccc(C(=O)C(CCC(CNC(C)(C)C)C(=O)c2ccc(OC)cc2)CNC(C)(C)C)cc1 (centres undefined) | 3.24% (inactive) |
| O=C(OCC#CCSc1nc2ccccc2s1)c1ccco1 | 74.1% (inactive) |
| O=C(CSc1nc2ccccc2o1)N1CCN(C(=O)c2ccco2)CC1 | 8.7% (inactive) |
| N#CCSc1nc2ccccc2o1 | -5.91% (inactive) |
| O=C(CSc1nc2ccccc2o1)c1cc2ccccc2oc1=O | 1.02% (inactive) |
| c1ccc2c(c1)c1c3n2CCNC3CCC1 (centres undefined) | 3.79% (inactive) |
| Cc1ccc2c(c1)c1c3n2CCCNC3CCC1 (centres undefined) | 3.76% (inactive) |
| CC(=O)Nc1nc(-c2ccccc2)c(-c2ccccc2)o1 | 56.4% (inactive) |
| COc1cccc(C(=O)Nc2ccccc2)c1 | -3.26% (inactive) |
| COc1cc(OC)cc(C(=O)Nc2ccc(-c3nc4ccccc4o3)c(O)c2)c1 | 66.5% (inactive) |
| CCOC(=O)C(=O)Nc1nc(-c2ccccc2)c(-c2ccccc2)o1 | -0.88% (inactive) |
| COc1cccc(C(=O)Nc2c(F)c(F)c(F)c(F)c2F)c1 | 0.52% (inactive) |
| COc1cc(OC)cc(C(=O)Nc2ccc(-c3nc4ccccc4o3)cc2)c1 | 16% (inactive) |
